Results taken from the supplement of paper PMC8975748.
Structures can show the parent of a compound that is named as a salt.

System: Saccharomyces cerevisiae BY4741 SeMeCo community
Experiment: z-score of subpopulation abundance vs DMSO median, subpopulation auxotrophic for L; higher = larger share of this subpopulation than in DMSO controls
Conditions: 10 µM; 24 h; SM minimal medium; subpopulation (auxotrophy): L
Protocol: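 Fluorescent four-plasmid SeMeCo (self-establishing metabolically cooperating S. cerevisiae BY4741 community; plasmids pH-mRuby2, pL-mWasabi, pU-eCFP, pM-TagRFP657) was grown 24 h in minimal SM medium with each Selleck FDA-approved drug at 10 µM in 384-well plates. Cells were fixed and imaged by high-content confocal microscopy. For each auxotrophic subpopulation (and the prototroph), a z-score gives the deviation from the DMSO vehicle-control population median.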

SMILES	z-score of subpopulation abundance
CCN1CCN(C(=O)N[C@@H](C(=O)N[C@@H]2C(=O)N3[C@@H]2SC(C)(C)[C@@H]3C(=O)O)c2ccccc2)C(=O)C1=O [Piperacillin Sodium]	1.08
CC/C(=C(\c1ccccc1)c1ccc(OCCN(C)C)cc1)c1ccccc1 [Tamoxifen Citrate]	-0.42
O=C(O)c1cc(O)c2c(c1)[C@H]([C@H]1c3cc(C(=O)O)cc(O)c3C(=O)c3c(O[C@@H]4O[C@H](CO)[C@@H](O)[C@H](O)[C@H]4O)cccc31)c1cccc(O[C@@H]3O[C@H](CO)[C@@H](O)[C@H](O)[C@H]3O)c1C2=O [Sennoside A]	-0.65
CC1(C)S[C@@H]2[C@H](NC(=O)[C@H](N)c3ccc(O)cc3)C(=O)N2[C@H]1C(=O)O [Amoxicillin trihydrate]	0.15
COc1ccc(Cl)cc1C(=O)NCCc1ccc(S(=O)(=O)NC(=O)NC2CCCCC2)cc1 [Glyburide (Glibenclamide)]	1.58
CN(C)[C@@H]1C(=O)C(C(N)=O)=C(O)[C@@]2(O)C(=O)C3=C(O)c4c(O)ccc(Cl)c4[C@@H](O)[C@H]3C[C@@H]12 [Demeclocycline HCl]	-0.08
COc1ccc(C(=O)NCc2ccc(OCCN(C)C)cc2)cc1OC [Itopride hydrochloride]	0
CCCN1C[C@H](C)[C@@H](O)[C@](C)(O)[C@@H](CC)OC(=O)[C@H](C)[C@@H](O[C@H]2C[C@@](C)(OC)[C@@H](O)[C@H](C)O2)[C@H](C)[C@@H](O[C@@H]2O[C@H](C)C[C@H](N(C)C)[C@H]2O)[C@](C)(O)C[C@H]1C [Gamithromycin]	0.42
CC[C@@]1(O)C(=O)OCc2c1cc1n(c2=O)Cc2cc3c(CN(C)C)c(O)ccc3nc2-1 [Topotecan HCl]	0.17
CC[C@H]1OC(=O)[C@H](C)[C@@H](O[C@H]2C[C@@](C)(OC)[C@@H](O)[C@H](C)O2)[C@H](C)[C@@H](O[C@@H]2O[C@H](C)C[C@H](N(C)C)[C@H]2O)[C@](C)(O)C[C@@H](C)CN(C)[C@H](C)[C@@H](O)[C@]1(C)O [Azithromycin Dihydrate]	0.09
CN(C)CCC=C1c2ccccc2CCc2ccccc21 [Amitriptyline HCl]	-0.56
O=C1Nc2ccccc2C1=O [Isatin]	-0.04
CCCCCOc1ccc(-c2ccc(-c3ccc(C(=O)N[C@H]4C[C@@H](O)[C@@H](O)NC(=O)[C@@H]5[C@@H](O)[C@@H](C)CN5C(=O)[C@H]([C@@H](C)O)NC(=O)[C@H]([C@H](O)[C@@H](O)c5ccc(O)cc5)NC(=O)[C@@H]5C[C@@H](O)CN5C(=O)[C@H]([C@@H](C)O)NC4=O)cc3)cc2)cc1	4.48
Oc1ccc([C@H]2COc3cc(O)ccc3C2)cc1 [Equol]	-0.21
CCC[C@@H]1C[C@@H](C(=O)N[C@@H]([C@H]2O[C@H](SC)[C@H](OP(=O)(O)O)[C@@H](O)[C@H]2O)[C@H](C)Cl)N(C)C1 [Clindamycin Phosphate]	-0.86
CC(Cc1ccc(O)c(O)c1)C(C)Cc1ccc(O)c(O)c1 (stereo not given) [Nordihydroguaiaretic acid (NDGA)]	0.06
C[C@]12CC[C@@H]3c4ccc(OS(=O)(=O)O)cc4CC[C@H]3[C@@H]1CCC2=O [Estropipate]	-0.9
COc1ccc2[nH]c([S@@+]([O-])Cc3ncc(C)c(OC)c3C)nc2c1 [NEXIUM (esomeprazole magnesium)]	1.11
CN1C(C(=O)Nc2ccccn2)=C(O)c2sc(Cl)cc2S1(=O)=O [Lornoxicam]	-0.14
O=C([O-])CC(O)(CC(=O)[O-])C(=O)[O-].O=C([O-])CC(O)(CC(=O)[O-])C(=O)[O-].[Bi+3].[K+].[K+].[K+].[K+].[K+] [Bismuth Subcitrate Potassium]	2.37

SMILES	z-score of subpopulation abundance
Cc1ccc(C(=O)C(C)CN2CCCCC2)cc1 (stereo not given) [Tolperisone HCl]	-0.42
CCCNCC(O)COc1ccccc1C(=O)CCc1ccccc1 (stereo not given) [Propafenone HCl]	-0.54
Cn1cc(C(=O)[C@@H]2CCc3[nH]cnc3C2)c2ccccc21 [Ramosetron Hydrochloride]	-0.44
CCC(C)C1OC2(CCC1C)CC1CC(CC=C(C)C(OC3CC(OC)C(OC4CC(OC)C(O)C(C)O4)C(C)O3)C(C)C=CC=C3COC4C(O)C(C)=CC(C(=O)O1)C34O)O2 (stereo not given) [Ivermectin]	-0.07
Cc1cc2c(s1)Nc1ccccc1N=C2N1CCN(C)CC1 [Olanzapine]	-0.11
CCCCCCCCCCCCCCCCCCOP(=O)([O-])OC1CC[N+](C)(C)CC1 [Perifosine (KRX-0401)]	-0.46
COc1cc(NS(=O)(=O)c2ccc(N)cc2)nc(OC)n1 [SulfadiMethoxine sodium]	-0.99
COc1cc(N)c(Cl)cc1C(=O)NC1CCN(CCCOc2ccc(F)cc2)CC1OC (stereo not given) [Cisapride hydrate]	-0.75
Cc1ccc(Cl)c(Nc2ccccc2C(=O)O)c1Cl [Meclofenamate Sodium]	-0.25
COCCCOc1ccnc(C[S+]([O-])c2nc3ccccc3[nH]2)c1C (stereo not given) [Rebeprazole sodium]	-0.68
C[C@H]1c2cccc(O)c2C(O)=C2C(=O)[C@]3(O)C(O)=C(C(N)=O)C(=O)[C@@H](N(C)C)[C@@H]3[C@@H](O)[C@@H]21 [Doxycycline]	-0.26
CCOC(=O)C1=C(C)NC(C)=C(C(=O)OC)C1c1cccc([N+](=O)[O-])c1 (stereo not given) [Nitrendipine]	-1.96
COc1cccc(-c2c(C)n(Cc3c(F)cccc3C(F)(F)F)c(=O)n(C[C@H](NCCCC(=O)O)c3ccccc3)c2=O)c1F [Elagolix Sodium]	-0.55
CC(=O)OCC(CCn1cnc2cnc(N)nc21)COC(C)=O [Famciclovir]	0.46
C[C@](N)(Cc1ccc(O)c(O)c1)C(=O)O [Methyldopa]	-0.9
CO[C@H]1C[C@@H]2CC[C@@H](C)[C@@](O)(O2)C(=O)C(=O)N2CCCC[C@H]2C(=O)O[C@H]([C@H](C)C[C@@H]2CC[C@@H](OC(=O)C(C)(CO)CO)[C@H](OC)C2)CC(=O)[C@H](C)/C=C(\C)[C@@H](O)[C@@H](OC)C(=O)[C@H](C)C[C@H](C)/C=C/C=C/C=C/1C	-0.9
N=C(N)NC(=N)N1CCOCC1 [Moroxydine HCl]	-0.09
CCC1(C)CC(=O)NC1=O (stereo not given) [Ethosuximide]	0.6
NC(=O)N1c2ccccc2C=Cc2ccccc21 [Carbamazepine]	0.25
C[C@H](NCc1ccc(OCc2cccc(F)c2)cc1)C(N)=O [Safinamide]	-0.58
